Assay results as given in PubChem BioAssay AID1159580 (chemical genetic matrix, 2015).
Out of some 5,500 compounds screened, about 2,000 (36%) were called active. Inconclusive results (about 18%) are left out. Cut-off read from the data, not from the text of the source: active = normalized growth mostly below about 0.91 (no sharp cut-off); inconclusive = no clear call, values can overlap the other calls; inactive = mostly above about 0.92. Some of the results follow.

Assay: chemical genetic growth profiling, strain panel (AID 1159580);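 note: tested at 20 µM; growth read once vehicle control cultures reached saturation at 30 °C; 1 = growth at the plate median or of vehicle wells; lower values mean less growth of the strain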
Conditions: growth OD

Measured: normalized growth

O=C(Nc1ccc(C(F)(F)F)cc1)Nc1ccccc1C(=O)O
inactive: S. cerevisiae deletion strains, locus YAL013W, strain DEP1, stronger effect = lower value 0.975 | S. cerevisiae deletion strains, locus YBR229C, strain ROT2, stronger effect = lower value 0.993 | S. cerevisiae deletion strains, locus YCL061C, strain MRC1, stronger effect = lower value 0.967 | S. cerevisiae deletion strains, locus YDL101C, strain DUN1, stronger effect = lower value 0.994 | S. cerevisiae deletion strains, locus YDL134C, strain PPH21, stronger effect = lower value 0.989 | S. cerevisiae deletion strains, locus YDR150W, strain NUM1, stronger effect = lower value 0.972 | S. cerevisiae deletion strains, locus YEL061C, strain CIN8, stronger effect = lower value 1.01 | S. cerevisiae deletion strains, locus YGR078C, strain PAC10, stronger effect = lower value 0.984 | S. cerevisiae deletion strains, locus YGR229C, strain SMI1, stronger effect = lower value 0.975 | S. cerevisiae deletion strains, locus YHR030C, strain SLT2, stronger effect = lower value 0.99 | S. cerevisiae deletion strains, locus YHR087W, strain rtc3, stronger effect = lower value 0.994 | S. cerevisiae deletion strains, locus YJR043C, strain POL32, stronger effect = lower value 0.981 | S. cerevisiae deletion strains, locus YJR075W, strain HOC1, stronger effect = lower value 0.979 | S. cerevisiae deletion strains, locus YKL190W, strain CNB1, stronger effect = lower value 0.989 | S. cerevisiae deletion strains, locus YLR039C, strain RIC1, stronger effect = lower value 1.01 | S. cerevisiae deletion strains, locus YLR058C, strain SHM2 (second series), stronger effect = lower value 0.979 | S. cerevisiae deletion strains, locus YLR085C, strain ARP6, stronger effect = lower value 1 | S. cerevisiae deletion strains, locus YLR262C, strain YPT6, stronger effect = lower value 0.935 | S. cerevisiae deletion strains, locus YML094W, strain GIM5, stronger effect = lower value 1 | S. cerevisiae deletion strains, locus YMR219W, strain ESC1, stronger effect = lower value 0.971 | S. cerevisiae deletion strains, locus YMR263W, strain SAP30, stronger effect = lower value 0.991 | S. cerevisiae deletion strains, locus YNL153C, strain GIM3, stronger effect = lower value 0.977 | S. cerevisiae deletion strains, locus YNL298W, strain CLA4 (second series), stronger effect = lower value 0.96 | S. cerevisiae deletion strains, locus YNL322C, strain KRE1, stronger effect = lower value 0.971 | S. cerevisiae deletion strains, locus YNR030W, strain Alg12, stronger effect = lower value 1 | S. cerevisiae deletion strains, locus YOL006C, strain TOP1, stronger effect = lower value 0.939 | S. cerevisiae deletion strains, locus YPL055C, strain LGE1, stronger effect = lower value 0.996 | S. cerevisiae deletion strains, locus YPL241C, strain CIN2, stronger effect = lower value 0.977 | S. cerevisiae deletion strains, locus YPR135W, strain CTF4, stronger effect = lower value 0.949 | S. cerevisiae strains, strain wild type, stronger effect = lower value 0.968
